This assay can be described thus: compound effects on hepatocellular carcinoma cell viability – HepG2, calcein-AM fluorescence, 48 h, basal, profiling panel (AID 1164). Note: test concentration not given here. The following applies: higher = more signal.
On to `COC(=O)c1c(CC[C@@H](CO)NC(=O)N2CCC[C@H]2Cn2cc(-c3ccccn3)nn2)oc(C(C)=O)c1C(=O)OC`, for which the z-score is -1.02.
With `CCN(CC)c1ccc(N2CC=CC34O[C@@H]5/C=C\CCCOC(=O)C5[C@H]3C(=O)N(CCO)[C@@H]4C2=O)cc1` (stereo partly specified), the z-score is 0.0797.
Turning to `CCOC(=O)C1=CCC(c2ccccc2)N(S(=O)(=O)CC[Si](C)(C)C)C1` (stereo unspecified), the z-score was 0.413.
For the compound `NCCCCCNC(=O)[C@@H]1C[C@@H]2C(=O)NCC(=O)N2[C@@H]1c1ccc(O)cc1`, the z-score was 0.678.
For the compound `CC(C)(C)OC(=O)CC[C@]1(C(=O)O)N=C(c2ccc(OCCCO)cc2)O[C@H]1c1ccccc1N=[N+]=[N-]`, the z-score was 0.331.
Then `O=C1C2C=CC(C(O)C(c3ccccc3)c3ccccc3)N(n3cnnc3)C2C(=O)N1Cc1ccccc1` (stereo unspecified), with -1.13; and `COc1ccc([Si](C)(C)[C@H]2[C@H](CCn3cc([C@H](O)c4ccccc4)nn3)O[C@@]3(C(=O)N(Cc4cccc(N5CCOC5=O)c4)c4ccccc43)[C@@H]2C)cc1`, with 0.243.
In the case of `COCCOC(=O)N1C(=O)[C@@]2(c3cc(C#Cc4ccc(OC)cc4)ccc31)[C@H](C(N)=O)[C@H]1C(=O)O[C@H](c3ccccc3)[C@H](c3ccccc3)N1[C@@H]2c1ccccc1OCCO`, the z-score was -1.76.
For `CC(CO)N1C(=O)[C@@H]2C3C(=O)OCCC/C=C\[C@H]3OC23C=CCN(c2ccc4ccccc4c2)C(=O)[C@@H]13` (stereo partly specified), the z-score was 1.14.
For `O=C1NC(=O)C2C1C=CC(C(O)C(c1ccccc1)c1ccccc1)N2Nc1ccc(Cl)cc1Cl` (stereo unspecified) the value was -2.7; for `CC(=O)n1cc(C(O)C2C=CC3C(=O)N(C)C(=O)C3N2Nc2ccccc2)c2ccccc21` (stereo unspecified), -0.804; for `CC(C)C[C@@H]1NC(=O)[C@H]2C[C@@H](C(=O)NCCCCCCN(C)C)[C@@H](c3ccc(O)cc3)N2C1=O`, -0.59.
For the compound `CCN(CC)c1ccc(N2CC=CC34O[C@@H]5/C=C\CCC(C)OC(=O)C5[C@H]3C(=O)N(C(CO)C(C)C)[C@@H]4C2=O)cc1` (stereo partly specified), the z-score was 0.936.
Then `C=CCNC(=O)[C@H]1[C@@H]2C(=O)O[C@@H](c3ccccc3)[C@@H](c3ccccc3)N2[C@@H](c2ccccc2OCCO)[C@]12C(=O)Nc1ccc(C#CC3=CCCCC3)cc12`, with -4.21; and `CCOC(=O)[C@H]1C/C=C/C[C@H](C(=O)OCC)C(=O)O[C@H]2[C@@H](OC)O[C@H](CO)[C@@H](OC(=O)Nc3cccc(F)c3)[C@@H]2OC1=O`, with -5.19.
`CCCC[C@H]1OB(O)C[C@H]2C1=C(COc1ccccc1)C[C@H]1C(=O)N(C)C(=O)[C@H]12`: the z-score is 0.258.
`OC([C@@H]1CC(c2ccccc2)=NO1)[C@H]1CC(c2ccccc2)=NO1` (stereo partly specified): the z-score was 1.59.
As for `CN(C)C(=O)[C@]1(Cc2ccccc2N=[N+]=[N-])N=C(c2ccc(OCCCO)cc2)O[C@@H]1c1ccccc1`, the z-score is 0.351.
For `CCCCCN1CC=CC23O[C@@H]4/C=C\CCCOC(=O)C4[C@H]2C(=O)N(CCCO)[C@@H]3C1=O` (stereo partly specified) the value was -0.495.
Then `CC(C)[C@@H](CO)NC(=O)[C@H]1[C@@H](c2ccccc2)N(c2ccccc2)O[C@@H]1C`, with 0.319.
As for `C=CC[C@@]1(C(=O)N(C)C)N=C(c2ccc(OCCCO)cc2)O[C@@H]1c1ccccc1N=[N+]=[N-]`, the z-score was 0.571.
Regarding `C=C(C)C1C(=C)CN([C@H](CO)c2ccccc2)C1=O` (stereo partly specified), the z-score was -0.764.
As for `O=C(O)[C@@]1(CCS(=O)(=O)c2ccccc2)COC(c2ccc(OCCCO)cc2)=N1`, the z-score is -0.0551.
`COC(=O)[C@@]1(Cc2ccc(OC)cc2)[C@H]2c3cc(C(=O)N(C)C)n(CCN4CNCC4=O)c3C[C@H]2CN1C(=O)c1ccccc1`: the z-score was -0.254.
With `[N-]=[N+]=NCc1ccccc1[C@@H]1OC(c2ccc(OCCCO)cc2)=N[C@]1(Cc1ccccc1N=[N+]=[N-])C(=O)N1CCOCC1`, the z-score is -0.761.
Take `CN(C)CCCCCCNC(=O)[C@@H]1C[C@@H]2C(=O)N[C@@H](CCCCN)C(=O)N2[C@@H]1c1cccc(OCCO)c1`: the z-score was 1.25.
For `CN1C(=O)C2C=CC(C(O)C3=C[C@H]4C[C@@H](C3)C4(C)C)N(Nc3ccccc3)C2C1=O` (stereo partly specified) the value was -0.0728; for `COC(=O)c1c(CC[C@@H](CO)NC(=O)N[C@H](Cn2cc(Cc3ccccc3)nn2)C(C)C)oc(C(C)=O)c1C(=O)OC`, 0.141.
For `CN(C)CCCNC(=O)[C@@]1(c2ccc([N+](=O)[O-])cc2)CC(=O)N(C2CCCCC2)[C@@H]1c1ccc(CO)cc1` the value was 0.23; for `C=CCN1C(=O)[C@@]2(O[C@@H](CCO)[C@H]([Si](C)(C)c3ccc(OC)cc3)[C@H]2C)c2cc(NC(=O)c3ccc(OC)cc3)ccc21`, -4.47; for `COc1ccc([C@H]2C[C@H]3C(Br)=C[C@@H]2C(=O)[C@]32CO2)cc1`, -0.193.
For `COc1ccc(C(=O)Nc2ccc(CN3C(=O)[C@@]4(O[C@@H](CC(=O)N5CCC[C@H]5CO)[C@H]([Si](C)(C)c5ccc(OC)cc5)[C@H]4C)c4ccccc43)cc2)cc1` the value was 0.269; for `COCCOC(=O)N1C(=O)[C@@]2(c3cc(C#CC4=CCCCC4)ccc31)[C@H](C(=O)Nc1nc3ccccc3s1)[C@H]1C(=O)O[C@H](c3ccccc3)[C@H](c3ccccc3)N1[C@@H]2c1ccc(OCCO)cc1`, 0.185.
Regarding `C=CCOC(=O)[C@H]1[C@@H]2C(=O)O[C@@H](c3ccccc3)[C@@H](c3ccccc3)N2[C@@H](c2ccc(OCCOC(=O)[C@H]3C[C@H]4C(=O)N5CCC[C@H]5C(=O)N4[C@H]3c3ccc(O)cc3)cc2)[C@]12C(=O)Nc1ccccc12`, the z-score was 0.226.
Turning to `C=C(CCCC)/C(=C/C[C@@H](OC(C)=O)c1ccccc1OCCO)c1cnc2ccccc2c1`, the z-score was -0.749.
For `Cc1ccc(C(C)CC(O)C2C=CC3C(=O)N(c4ccccc4)C(=O)C3N2Nc2ccc([N+](=O)[O-])cc2)o1` (stereo unspecified) the value was 0.268.

(Values after PubChem BioAssay.)
